The source of these data is PubChem BioAssay (NCATS).

Assay [1] concerns the target Bile acid receptor (Homo sapiens) (UniProt Q96RI1). Nature of the assay: qHTS assay for small molecule agonists of farnesoid X receptor signaling (AID 588527).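 Note: series mostly up to about 77 µM; 0% = vehicle basal and 100% = reference agonist.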 The conditions noted are these: HEK293T FXR-UAS-bla, beta-lactamase ratio, 16 h; activation: stronger effect = higher value. The procedure, abridged:
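Quantitative HTS used FXR-UAS-bla HEK293T cells with 16 h compound incubation at 37 C. EC50 values came from concentration-response curves normalized to chenodeoxycholic acid.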

Assay [2] deals with Peroxisome proliferator-activated receptor delta (Homo sapiens) (UniProt Q03181). Nature of the assay: qHTS assay for small molecule agonists of peroxisome proliferator-activated receptor delta signaling (AID 588534).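 Note: 0% = DMSO basal wells and 100% = positive control agonist at 10 µM.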 The procedure, abridged: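 Reporter cells were plated and held 5 hrs at 37 C before compounds were added. After 18 hrs at 37 C, CCF4 dye was loaded for 2 hrs at RT and fluorescence measured.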
(In general: qHTS replaces the single test concentration by a dilution series.)

Assay [3] deals with Luciferin 4-monooxygenase (Photinus pyralis) (UniProt P08659). Briefly: Biochemical firefly luciferase enzyme assay for NPC (AID 624030; active = well fitted curve in the direction sought with a large enough effect; an effect the other way counts as inactive or inconclusive;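 note: purified P. pyralis luciferase at 10 nM with luciferin and ATP substrate; series mostly up to about 59 µM; 0% = DMSO and -100% = full luciferase inhibition by PTC124 control; nearly all actives have a fitted effect of over 70% in size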). The procedure, abridged: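 Direct inhibition of firefly luciferase enzyme (10 nM final, 50 mM Tris Acetate) assessed by luminescence within 5 minutes. Percent activity scaled between DMSO and PTC124 positive control, with concentration-effect curves classified by fit quality and response.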

The target in assay [4] is Peroxisome proliferator-activated receptor gamma (Homo sapiens) (UniProt P37231). Briefly: qHTS assay for small molecule antagonists of peroxisome proliferator-activated receptor gamma signaling (AID 588537; active = well fitted inhibition curve with a large enough effect in the signal ratio, with a control signal flat, not every such curve was filed as active; the % refers to the signal ratio;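 note: reporter cells co-stimulated with 50 nM rosiglitazone agonist during compound treatment; % of control where 0% means no effect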). The procedure, abridged:
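Inhibitors of agonist-stimulated UAS-bla reporter activity were sought in HEK293 cells; rosiglitazone (50 nM) defined full signal and DMSO baseline. Curves fitted to Hill model gave IC50 and efficacy.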

The nature of assay [5]: qHTS assay for small molecule activators of the p53 signaling pathway (AID 651743; active = well fitted activation curve with a large enough effect in the signal ratio, not every such curve was filed as active; the % refers to the signal ratio; note: series mostly up to about 92 µM; % of control where 0% means no effect). The conditions noted are these: HCT-116 p53RE-bla, beta-lactamase FRET ratio, 16 h; activation: stronger effect = higher value. The procedure, abridged:
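Screen for p53 pathway agonists uses stably transfected p53RE-bla HCT-116 cells, 4,000 per well, treated 16 h at 37 C with compounds in DMSO.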

Assay [6] deals with Nuclear receptor ROR-gamma (Homo sapiens) (UniProt P51449). Nature of the assay: qHTS assay for small molecule antagonists of the retinoid-related orphan receptor gamma (ROR-gamma) signaling pathway (AID 651802; active = well fitted curve in the direction sought with a large enough effect; an effect the other way counts as inactive or inconclusive; note: potency is the fitted concentration of half-maximal effect; nearly all actives have a fitted effect of over 60% in size). The procedure, abridged: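 Antagonism is scored as a fall in luminescence from a RORE-luciferase reporter in CHO cells expressing ROR under a TET-inducible promoter, measured 16hr after doxycycline induction in the presence of compound.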

A short description of assay [7]: qHTS assay for environmental chemicals that activate the Aryl hydrocarbon Receptor (AhR) signaling pathway (AID 651777; active = well fitted curve in the direction sought with a large enough effect; an effect the other way counts as inactive or inconclusive; note: nearly all actives have a fitted effect of over 15% in size; note: potency is the fitted concentration of half-maximal effect; for activation: % of control where 0% means no effect). The conditions noted are these: 1A2-DRE human hepatoma cells, luciferase, 24 h; activation: stronger effect = higher value. The procedure, abridged: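 1A2-DRE human hepatoma reporter line; 1,200 cells/well; cmpd or DMSO 24 h, 37 C/5% CO2; One-Glo 30 min RT; luciferase lum.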

Assay [8] addresses Cytochrome P450 3A4 (Homo sapiens) (UniProt P08684). Briefly: qHTS Assay for Activators of Cytochrome P450 3A4 (AID 885; active = well fitted curve in the direction sought with a large enough effect; an effect the other way counts as inactive or inconclusive; note: nearly all actives have a fitted effect of over 65% in size). The procedure, abridged: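 Quantitative HTS format: compounds preincubated with 20nM human CYP3A4 and Luciferin-PPXE substrate at KM, reaction started by NADPH regeneration, stopped after 60 min, luciferase luminescence read 20 min later.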
The nature of assay [9]: Cell Viability - LYMP2-003 (AID 965; active = well fitted curve in the direction sought with a large enough effect; an effect the other way counts as inactive or inconclusive;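 note: potency is the fitted concentration of half-maximal effect; cells exposed to compounds for 24 h before reading; nearly all actives have a fitted effect of over 50% in size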). The procedure, abridged: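 Acute cytotoxicity is scored as a concentration-dependent drop in intracellular ATP, measured by luciferase luminescence in human lymphoblastoid cells treated for 24 hours at 37 C. AC50 values derive from Hill-equation modelling.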
Assay [10] in a line: Cell Viability - LYMP2-005 (AID 967; active = well fitted curve in the direction sought with a large enough effect; an effect the other way counts as inactive or inconclusive; note: potency is the fitted concentration of half-maximal effect). The procedure, abridged: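 qHTS viability screen in LYMP2-005 cells: 24 h at 37 C with compound, ATP luminescence via CellTiter-Glo, AC50 from Hill curves.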
The target of assay [11] is Vitamin D3 receptor (Homo sapiens) (UniProt P11473). Nature of the assay: qHTS assay for small molecule agonists of vitamin D receptor signaling (AID 588543).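 Note: 0% = DMSO basal and 100% = reference agonist control.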 The procedure, abridged: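 qHTS in agonist mode: compound titrations stimulate a VDR-driven β-lactamase reporter in HEK293T cells over 16 h at 37 °C. Response normalized to 50 nM 1α,25-dihydroxyvitamin D3 = 100%, DMSO = 0%; Hill fitting gives EC50 and maximal response.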

The nature of assay [12]: qHTS assay for small molecule antagonists of retinoid X receptor alpha signaling (AID 588546; active = well fitted inhibition curve with a large enough effect in the signal ratio, with a control signal flat, not every such curve was filed as active; the % refers to the signal ratio; note: potency is the fitted concentration of half-maximal effect;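 for max response: cells stimulated with 9-cis-retinoic acid as agonist; % is set by controls: 0 for no effect and ±100 for the full control effect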). The conditions noted are these: HEK293T RXRa-UAS-bla, beta-lactamase ratio, antagonist mode; measured here: W530 green channel, cytotoxicity proxy. The procedure, abridged: (§1)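 Beta-lactamase reporter inhibition, read as CCF4 fluorescence ratio (ex 405, em 460/530 nm) after 2 h at RT. HEK293T UAS-bla cells, 2500/well, were stimulated with 9-cis-RA at 500 or 100 nM final alongside test compound for 18 h at 37 C.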

In assay [13] the target is Retinoic acid receptor RXR-alpha (Homo sapiens) (UniProt P19793). The description is as above. The conditions noted are these: HEK293T RXRa-UAS-bla, beta-lactamase ratio, antagonist mode. The procedure, abridged: as §1
Assay [14] concerns the target Peroxisome proliferator-activated receptor alpha (Homo sapiens) (UniProt Q07869). Briefly: qHTS assay for small molecule agonists of the peroxisome proliferator-activated receptor alpha (PPARalpha) signaling pathway (AID 651778; active = well fitted curve in the direction sought with a large enough effect; an effect the other way counts as inactive or inconclusive; note: % of control where 0% means no effect). The conditions noted are these: PathHunter PPARalpha complementation, chemiluminescence, 6 h; max response: stronger effect = higher value. The procedure, abridged: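 Chemiluminescence from complemented enzyme reported PPARalpha activation in cells after 6 hr of compound treatment at 37 C. The detection reagent was incubated for 60 min at room temperature, and compounds were scored as agonists.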

Assay [15] in a line: qHTS assay for small molecule agonists of the antioxidant response element (ARE) signaling pathway measured by Nrf2-dependant transcriptional activity (AID 720636; active = well fitted curve in the direction sought with a large enough effect in the repeat runs; an effect the other way counts as inactive or inconclusive;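 note: HepG2 cells with an ARE-driven luciferase reporter; % of control where 0% means no effect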). The procedure, abridged: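 Cells: ARE-luc HepG2 with Nrf2-responsive luciferase. Medium contained 1% dialyzed FBS. Compound exposure lasted 16 hr at 37 C and 5% CO2, followed by ONE-Glo luciferase detection.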
A short description of assay [16]: qHTS assay for cell viability of HEK293 cells (AID 743288; active = well fitted curve in the direction sought with a large enough effect; an effect the other way counts as inactive or inconclusive; note: potency is the fitted concentration of half-maximal effect; nearly all actives have a fitted effect of over 50% in size). To be noted: ATP luminescence (CellTiter-Glo), 18 h; max response: stronger effect = lower value. The procedure, abridged: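 The Tox21 protocol used parental HEK293 cells treated for 18 h at 37 C with compounds delivered by pintool; ATP-coupled luminescence after 30 min at room temperature gave viability.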
Assay [17] is described as follows: qHTS assay for cell viability of the p53RE-bla HCT-116 cell line (AID 743292; active = well fitted curve in the direction sought with a large enough effect; an effect the other way counts as inactive or inconclusive; note: potency is the fitted concentration of half-maximal effect; nearly all actives have a fitted effect of over 55% in size). The procedure, abridged:
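HCT-116 p53RE-bla cells seeded 4,000/well; 5 h at 37 C; compound (DMSO) added; 16 h at 37 C; CellTiter-Glo added, 30 min RT; luminescence read.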

Assay [18] concerns the target Nuclear receptor subfamily 1 group I member 2 (Rattus norvegicus) (UniProt Q9R1A7). Briefly: qHTS assay for small molecule activators of the rat pregnane X receptor (rPXR) signaling pathway (AID 651751; call rule not given here; note: 0% is about no effect). To be noted: rPXR reporter cells, luciferase (One-Glo), 24 h.
A short description of assay [19]: qHTS assay for small molecule agonists of the antioxidant response element (ARE) signaling pathway (AID 651741; active = well fitted activation curve with a large enough effect in the signal ratio; the % refers to the signal ratio; note: potency is the fitted concentration of half-maximal effect; for activation: % of control where 0% means no effect). The procedure, abridged: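 Seeding 2,000 ARE-bla HepG2 cells per well preceded a 5 h incubation at 37 C/5% CO2 and a 16 h compound exposure at 37 C. Beta-lactamase reporter activity was then quantified by fluorescence after 2 h with LiveBLAzer B/G FRET substrate.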

A short description of assay [20]: qHTS assay for small molecule activators of the nuclear factor-kappa B (NF-kB) signaling pathway (AID 651749; active = well fitted activation curve with a large enough effect in the signal ratio; the % refers to the signal ratio; note: series mostly up to about 77 µM; % of control where 0% means no effect). The conditions noted are these: NF-kB-bla ME-180 cells, beta-lactamase FRET ratio, 16 h; activation: stronger effect = higher value. The procedure, abridged:
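Stably transfected ME-180 line; NF-kB response element upstream of beta-lactamase. Treatment: compound or DMSO, 16 hr. Detection: fluorescent FRET substrate.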

Assay [21] is described as follows: qHTS assay for small molecule activators of the human pregnane X receptor (PXR) signaling pathway (AID 720659; call rule not given here; note: 0% is about no effect).

“And” between values parts separate entries of the source, which are not always exact repeats. Equal entries are not always repeated. Records with an inconclusive call do not appear. The source holds several records for some structures; these can differ, active in one and inactive in another. The source made the active and inactive calls. Unless noted, calls come from the whole dose curve.

Chain of Peroxisome proliferator-activated receptor delta (Homo sapiens) (Q03181 whole entry, looked up): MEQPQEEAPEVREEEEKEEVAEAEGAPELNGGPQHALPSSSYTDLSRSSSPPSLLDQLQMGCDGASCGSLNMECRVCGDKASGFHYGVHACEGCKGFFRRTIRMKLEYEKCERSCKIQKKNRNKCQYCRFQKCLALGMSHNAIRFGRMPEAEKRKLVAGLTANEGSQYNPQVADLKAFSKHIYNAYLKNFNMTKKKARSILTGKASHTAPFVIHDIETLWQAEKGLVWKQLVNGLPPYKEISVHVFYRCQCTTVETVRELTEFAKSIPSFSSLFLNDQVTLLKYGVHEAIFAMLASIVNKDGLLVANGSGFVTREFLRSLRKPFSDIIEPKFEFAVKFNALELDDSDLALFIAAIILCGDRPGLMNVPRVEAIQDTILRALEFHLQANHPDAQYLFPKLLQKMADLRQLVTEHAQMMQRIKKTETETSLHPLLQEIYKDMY
Chain of Bile acid receptor (Homo sapiens) (Q96RI1 whole entry, looked up): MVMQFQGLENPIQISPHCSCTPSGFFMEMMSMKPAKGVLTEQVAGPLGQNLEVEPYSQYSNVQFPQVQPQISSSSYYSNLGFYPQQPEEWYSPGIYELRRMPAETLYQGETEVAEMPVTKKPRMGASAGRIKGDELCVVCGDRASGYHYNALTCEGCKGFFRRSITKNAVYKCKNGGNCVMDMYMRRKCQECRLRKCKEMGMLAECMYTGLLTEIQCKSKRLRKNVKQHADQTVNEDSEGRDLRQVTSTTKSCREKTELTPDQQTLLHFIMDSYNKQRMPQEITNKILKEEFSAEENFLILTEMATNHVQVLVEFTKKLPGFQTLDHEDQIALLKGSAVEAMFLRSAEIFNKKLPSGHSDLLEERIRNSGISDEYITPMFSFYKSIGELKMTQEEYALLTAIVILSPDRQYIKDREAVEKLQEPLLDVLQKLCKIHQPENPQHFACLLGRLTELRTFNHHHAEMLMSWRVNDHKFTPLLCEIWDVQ
Chain of Cytochrome P450 3A4 (Homo sapiens) (P08684 whole entry, looked up): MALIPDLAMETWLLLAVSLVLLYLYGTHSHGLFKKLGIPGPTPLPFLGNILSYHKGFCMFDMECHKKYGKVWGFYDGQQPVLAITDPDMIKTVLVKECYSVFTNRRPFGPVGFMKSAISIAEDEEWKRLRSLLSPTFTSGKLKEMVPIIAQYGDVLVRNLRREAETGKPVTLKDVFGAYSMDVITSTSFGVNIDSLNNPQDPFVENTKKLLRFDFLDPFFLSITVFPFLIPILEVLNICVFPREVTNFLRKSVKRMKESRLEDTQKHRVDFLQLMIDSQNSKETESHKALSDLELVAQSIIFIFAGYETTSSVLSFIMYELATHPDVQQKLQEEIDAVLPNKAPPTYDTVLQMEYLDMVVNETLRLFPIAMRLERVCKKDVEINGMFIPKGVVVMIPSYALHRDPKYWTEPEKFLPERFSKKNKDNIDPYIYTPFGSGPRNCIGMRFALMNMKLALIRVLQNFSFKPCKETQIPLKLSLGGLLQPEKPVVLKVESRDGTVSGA
Chain of Vitamin D3 receptor (Homo sapiens) (P11473 whole entry, looked up): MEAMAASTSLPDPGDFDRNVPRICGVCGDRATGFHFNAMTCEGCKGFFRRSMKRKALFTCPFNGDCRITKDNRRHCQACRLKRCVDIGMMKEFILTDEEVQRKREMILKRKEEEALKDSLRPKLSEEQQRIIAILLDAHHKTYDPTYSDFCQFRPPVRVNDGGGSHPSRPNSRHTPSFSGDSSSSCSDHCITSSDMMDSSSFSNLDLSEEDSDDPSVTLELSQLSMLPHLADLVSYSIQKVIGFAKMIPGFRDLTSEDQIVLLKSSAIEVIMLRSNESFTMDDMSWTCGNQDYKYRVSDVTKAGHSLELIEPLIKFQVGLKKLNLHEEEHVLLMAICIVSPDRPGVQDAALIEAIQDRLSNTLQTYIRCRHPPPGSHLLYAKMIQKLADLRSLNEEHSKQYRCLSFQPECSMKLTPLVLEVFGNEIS
Chain of Peroxisome proliferator-activated receptor alpha (Homo sapiens) (Q07869 whole entry, looked up): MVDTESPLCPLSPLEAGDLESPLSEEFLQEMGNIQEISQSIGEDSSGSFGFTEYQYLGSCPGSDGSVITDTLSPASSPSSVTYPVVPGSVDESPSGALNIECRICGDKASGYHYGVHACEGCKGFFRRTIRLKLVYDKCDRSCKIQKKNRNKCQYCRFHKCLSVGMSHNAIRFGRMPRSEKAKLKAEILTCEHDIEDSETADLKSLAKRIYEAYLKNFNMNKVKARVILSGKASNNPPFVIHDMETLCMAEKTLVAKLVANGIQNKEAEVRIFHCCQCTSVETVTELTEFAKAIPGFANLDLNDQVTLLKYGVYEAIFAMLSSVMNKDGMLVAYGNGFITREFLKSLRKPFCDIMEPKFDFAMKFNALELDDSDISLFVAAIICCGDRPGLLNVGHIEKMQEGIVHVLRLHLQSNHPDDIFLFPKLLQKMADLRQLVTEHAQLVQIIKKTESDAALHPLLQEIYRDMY
Chain of Luciferin 4-monooxygenase (Photinus pyralis) (P08659 whole entry, looked up): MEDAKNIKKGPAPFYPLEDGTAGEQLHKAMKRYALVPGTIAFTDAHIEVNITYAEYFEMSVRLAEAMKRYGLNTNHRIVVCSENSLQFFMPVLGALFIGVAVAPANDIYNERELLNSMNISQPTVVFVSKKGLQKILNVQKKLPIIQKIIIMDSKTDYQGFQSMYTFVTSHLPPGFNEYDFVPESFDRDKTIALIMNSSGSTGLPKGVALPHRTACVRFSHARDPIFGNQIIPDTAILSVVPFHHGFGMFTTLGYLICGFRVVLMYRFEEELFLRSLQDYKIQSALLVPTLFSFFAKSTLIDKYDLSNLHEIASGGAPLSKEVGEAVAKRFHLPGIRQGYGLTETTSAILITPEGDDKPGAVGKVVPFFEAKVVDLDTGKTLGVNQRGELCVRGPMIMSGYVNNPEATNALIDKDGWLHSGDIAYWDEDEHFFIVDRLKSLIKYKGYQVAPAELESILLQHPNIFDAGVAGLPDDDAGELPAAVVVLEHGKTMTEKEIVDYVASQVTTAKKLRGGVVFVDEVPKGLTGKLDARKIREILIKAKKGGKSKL
Chain of Peroxisome proliferator-activated receptor gamma (Homo sapiens) (P37231 whole entry, looked up): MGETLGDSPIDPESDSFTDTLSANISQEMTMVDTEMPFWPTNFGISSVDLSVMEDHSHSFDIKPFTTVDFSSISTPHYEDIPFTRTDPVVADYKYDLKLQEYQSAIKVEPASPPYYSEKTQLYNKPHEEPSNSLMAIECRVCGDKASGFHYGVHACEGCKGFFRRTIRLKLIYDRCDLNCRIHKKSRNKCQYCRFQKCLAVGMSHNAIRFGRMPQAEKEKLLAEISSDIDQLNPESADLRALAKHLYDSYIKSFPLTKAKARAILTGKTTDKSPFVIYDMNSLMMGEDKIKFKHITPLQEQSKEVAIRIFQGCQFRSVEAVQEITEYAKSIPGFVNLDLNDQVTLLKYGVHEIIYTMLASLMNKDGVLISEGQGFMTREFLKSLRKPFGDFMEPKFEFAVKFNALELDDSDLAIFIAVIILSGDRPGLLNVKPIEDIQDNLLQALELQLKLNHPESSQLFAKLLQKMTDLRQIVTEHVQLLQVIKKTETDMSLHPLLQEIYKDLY
Chain of Retinoic acid receptor RXR-alpha (Homo sapiens) (P19793 whole entry, looked up): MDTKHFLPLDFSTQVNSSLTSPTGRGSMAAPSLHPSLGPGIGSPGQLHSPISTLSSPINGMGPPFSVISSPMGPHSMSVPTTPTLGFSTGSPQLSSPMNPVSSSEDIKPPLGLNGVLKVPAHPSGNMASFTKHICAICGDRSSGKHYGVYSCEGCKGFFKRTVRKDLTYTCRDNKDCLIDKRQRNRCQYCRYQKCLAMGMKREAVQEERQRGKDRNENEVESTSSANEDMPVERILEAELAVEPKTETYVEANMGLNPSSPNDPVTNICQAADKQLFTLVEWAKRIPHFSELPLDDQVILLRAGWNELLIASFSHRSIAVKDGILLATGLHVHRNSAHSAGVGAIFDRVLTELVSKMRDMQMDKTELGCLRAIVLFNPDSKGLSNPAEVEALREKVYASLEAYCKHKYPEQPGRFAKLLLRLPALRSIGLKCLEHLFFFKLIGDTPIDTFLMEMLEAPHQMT
Chain of Nuclear receptor ROR-gamma (Homo sapiens) (P51449 whole entry, looked up): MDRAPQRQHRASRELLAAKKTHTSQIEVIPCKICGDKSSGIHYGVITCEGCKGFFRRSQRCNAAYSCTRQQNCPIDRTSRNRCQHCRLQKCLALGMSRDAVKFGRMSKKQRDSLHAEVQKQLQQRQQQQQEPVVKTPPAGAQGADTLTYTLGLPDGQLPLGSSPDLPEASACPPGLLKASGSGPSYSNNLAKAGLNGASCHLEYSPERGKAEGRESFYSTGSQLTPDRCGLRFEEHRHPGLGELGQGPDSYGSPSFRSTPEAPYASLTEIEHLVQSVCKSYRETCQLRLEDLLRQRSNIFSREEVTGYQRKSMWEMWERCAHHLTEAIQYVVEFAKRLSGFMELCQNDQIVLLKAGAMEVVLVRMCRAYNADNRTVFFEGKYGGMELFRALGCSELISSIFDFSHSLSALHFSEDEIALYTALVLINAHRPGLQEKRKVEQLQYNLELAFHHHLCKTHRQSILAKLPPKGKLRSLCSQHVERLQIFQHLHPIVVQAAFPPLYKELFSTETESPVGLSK
Chain of Nuclear receptor subfamily 1 group I member 2 (Rattus norvegicus) (Q9R1A7 whole entry, looked up): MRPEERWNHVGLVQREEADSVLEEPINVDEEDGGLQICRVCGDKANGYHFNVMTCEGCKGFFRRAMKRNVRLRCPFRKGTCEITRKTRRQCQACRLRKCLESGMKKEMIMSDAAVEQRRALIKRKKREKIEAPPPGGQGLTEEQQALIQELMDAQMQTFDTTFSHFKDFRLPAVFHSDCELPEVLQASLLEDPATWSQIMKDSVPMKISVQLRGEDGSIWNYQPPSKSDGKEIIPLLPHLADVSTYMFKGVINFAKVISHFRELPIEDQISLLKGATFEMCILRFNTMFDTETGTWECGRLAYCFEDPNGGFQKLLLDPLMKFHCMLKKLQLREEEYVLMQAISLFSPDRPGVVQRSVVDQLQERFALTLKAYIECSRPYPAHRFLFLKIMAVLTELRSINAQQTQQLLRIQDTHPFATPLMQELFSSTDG

For `ClC(Cl)Cl`, the activation in assay [1] was 0.676% (inactive). Besides, the compound was called inactive in [2]. In addition, the Potency entry in assay [3] was “inactive”.
As to `Cc1ccc(C)cc1`, the activation in [1] is -1.18% (inactive). The result in [2] was inactive.
Take `Nc1cccc(C(F)(F)F)c1`: the activation in [1] is -1.94% (inactive) and -0.257% (inactive); in assay [5], -3.34% (inactive). The outcome in assay [2] was inactive. In addition, the Potency result in assay [4] was “inactive”.
As for `CC(C)(C)C(=O)C1C(=O)c2ccccc2C1=O`, in assay [1], the activation was 1.07% (inactive). For the same compound, the Potency in [6] was 21.1 µM (active).
In the case of `Oc1ccc2ccccc2c1N=Nc1ccccc1`, the activation in assay [1] was 3.78% (inactive). Besides, in assay [7], the Potency was 14.1 µM (active).
For the compound `Cc1cc([N+](=O)[O-])ccc1N`, in [8], the Potency result was “inactive”. For the same compound, the activation in assay [1] is -0.935% (inactive). In addition, in [2], the outcome was inactive.
Consider `Nc1ccc(-c2ccc(N)c(O)c2)cc1O`, for which the Potency result in [8] is “inactive”. For the same compound, the Potency in assay [9] and in assay [10] was 50.1 µM (active) in each case. Moreover, in assay [1], the activation was -0.21% (inactive). In assay [2], the result was inactive.
In the case of `CN(c1c(Br)cc(Br)cc1Br)c1c([N+](=O)[O-])cc([N+](=O)[O-])cc1C(F)(F)F`, in assay [1], the activation is 1.9% (inactive). Besides, the outcome in [11] was inactive. Further, the values for the max response in assay [12], in assay [14] and in [18] were -24%, -2.57% (inactive) and -14.1% (inactive), respectively. The figures for the Potency in assay [13], in [16] and in assay [17] were 8.91 µM (active), 39.8 µM (active) and 7.08 µM (active), respectively. Also, the Potency result in [15] was “inactive”.
In the case of `c1ccc(-c2ccc(-c3ccccc3)cc2)cc1`, the activation in [1] is 2.41% (inactive). Moreover, the result in [2] was inactive. Also, the Potency in assay [19] is 19.3 µM (active).
On to `Cc1ccc([N+](=O)[O-])cc1N`, for which the Potency result in [8] was “inactive”. Besides, the activation in [1] was -0.807% (inactive) and -1.04% (inactive). In [2], the result was inactive. Moreover, in assay [19], the Potency is 33.5 µM (active) and inactive.
Turning to `O=C1c2ccccc2C(=O)N1SC(Cl)(Cl)Cl`, the activation in assay [1] was 6.44% (inactive); in assay [20], 3.09% (inactive); in assay [7] it was -3.47% (inactive). Also, the call in [11] and in [21] was inactive. In [14], the max response was 9.12% (inactive).
